Values joined by “and” are separate entries in the source; they are usually repeats but may differ in a detail not shown here. Equal values may be shown once. The campaign covered roughly 290,000 compounds. About 370 (0.13%) were called active.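 How the source made its calls: active means spots per cell inhibited over 60%, with over 100 cells counted and total cytoplasm intensity under 500,000; inconclusive means wells with under 100 cells, flagged as likely toxic; inactive means the rest.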 Only a selection was taken, and actives are over-represented in it overall. Measured potencies and affinities stand elsewhere.
molecular target: G-protein coupled receptor 55 (Homo sapiens) (UniProt Q9Y2T6); test: GPR55 antagonists blocking LPI-driven arrestin recruitment, primary screen, imaging, U2OS, beta-arrestin-GFP, LPI agonist (AID 2013); details: U2OS GPR55 beta-arrestin-GFP translocation imaging, LPI antagonism; at 10 µM; stronger effect = higher value;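 further: U2OS cells stably carrying GPR55 and arrestin-GFP stimulated by 5 µM LPI near EC80; imaged beta-arrestin-GFP aggregate spots per cell after agonist stimulation; plate controls were LPI-stimulated DMSO wells for no effect and DMSO wells without LPI for full effect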
Sequence (Q9Y2T6 whole entry, looked up): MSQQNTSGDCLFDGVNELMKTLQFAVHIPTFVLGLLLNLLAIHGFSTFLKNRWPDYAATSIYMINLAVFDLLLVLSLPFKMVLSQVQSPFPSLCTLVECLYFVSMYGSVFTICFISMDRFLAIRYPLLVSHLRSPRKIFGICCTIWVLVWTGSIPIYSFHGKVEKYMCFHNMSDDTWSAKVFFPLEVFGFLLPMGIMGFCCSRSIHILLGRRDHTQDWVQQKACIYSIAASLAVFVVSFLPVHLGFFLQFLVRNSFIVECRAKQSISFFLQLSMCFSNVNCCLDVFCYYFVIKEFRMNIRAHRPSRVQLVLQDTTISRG

Row | SMILES | inhibition
1 | CC(Sc1nnc(-c2ccc(OC(F)F)cc2)o1)C(=O)NCC1CCCO1 (centres undefined) | 17.5% (inactive)
2 | CCOC(=O)C1=NN(N=O)C2(CC(=O)N(c3cc(C)cc(C)c3)C2=O)C1 (centres undefined) | 8.8% (inactive)
3 | CNC(=S)N(CCc1c(C)[nH]c2ccc(C)cc12)Cc1cccs1 | -0.9% (inactive)
4 | CC(C)(C)c1ccc(CN2C(=O)CSC2=O)cc1 | -2.7% (inactive)
5 | Cc1ccc(N/N=C(\C#N)C(=N)N2CCCCC2)cc1 | 2.6% (inactive)
6 | CCCSc1ccc(-c2nn(-c3ccccc3)cc2/C=C(/C#N)C(=O)NCCCOC)cc1 | -5.1% (inactive)
7 | O=C(O)c1cccc(N2C(=O)/C(=C/c3ccc([N+](=O)[O-])cc3)C=C2c2ccccc2)c1 | -16.1% (inactive)
8 | Cn1c(C(=O)N[C@@H](Cc2ccccc2)C(=O)NCCC(=O)O)cc2cc(Cl)ccc21 | 2.2% (inactive)
9 | COc1cc(-c2nn3c(-c4ccccc4)nnc3s2)cc(OC)c1OC | -5.2% (inactive)
10 | CCn1c(Cn2nnc(-c3ccccc3)n2)nnc1SCC(=O)Nc1ccccc1 | -10.2% (inactive)
11 | CN(CC(=O)NCc1ccccc1F)S(=O)(=O)c1ccc(Cl)cc1 | 3.3% (inactive)
12 | Nc1c(S(=O)(=O)O)cc(NC(=O)c2ccccc2)c2c1C(=O)c1ccccc1C2=O | 0.8% (inactive)
13 | CC(C)CNC(=S)N1CCC(c2nc(-c3ccc(F)cc3)no2)CC1 | 6.8% (inactive)
14 | CCCCOc1ccccc1NC(=O)c1ccco1 | 13.2% (inactive)
15 | Cc1ccc(/C=N/Nc2nc(C)cc(C)n2)cc1 | 0.6% (inactive)
16 | CC(C)N=C(NS(=O)(=O)c1ccccc1)C(Cl)(Cl)Cl | 52.5% (inactive)
17 | CC(C)(C)OC(=O)N1CCC(NC(=O)c2[nH]cnc2C(=O)N[C@@H](Cc2ccccc2)C(=O)OCc2ccccc2)CC1 | 41.8% (inactive)
18 | Cc1cnc(NC(=O)NCC2CCCC(CNC(=O)Nc3ncc(C)s3)C2)s1 (centres undefined) | -6.9% (inactive)
19 | O=C(NCC(=O)N1CCC2(CC1)NCCc1[nH]cnc12)c1ccc2ccccc2c1 | 15.2% (inactive)
20 | O=C(O)CNS(=O)(=O)c1ccc(-c2ccccc2)cc1 | 75.2% (active)
21 | CC(=O)C(Cl)C(=O)Nc1ccccc1 (centres undefined) | -8.1% (inactive)
22 | COc1cccc(N2CCN(c3ncnc4c3[nH]c3ccccc34)CC2C)c1 (centres undefined) | 33% (inactive)
23 | COc1cccc2c1OCC(CN1CCN(Cc3ccccc3F)C(CCO)C1)=C2 (centres undefined) | 8.5% (inactive)

Row | SMILES | inhibition
24 | CC(=O)NS(=O)(=O)c1ccc(NC(=O)C(Sc2ccccc2)c2ccccc2)cc1 (centres undefined) | 8% (inactive)
25 | Cc1cc(C)nc(Nc2n[nH]c(-c3ccccc3Cl)n2)n1 | 0.2% (inactive)
26 | CC[C@H](C)[C@@H](NC(=O)O[C@@H]1C(=O)c2cc(Br)ccc2O[C@H]1c1ccc2c(c1)OCO2)C(=O)OC | -3.7% (inactive)
27 | Oc1oc(-c2ccc(Br)cc2)nc1C=Nc1ccc(Br)cn1 | -0.2% (inactive)
28 | CCC(=O)NC(c1ccccc1)c1c(OC(C)=O)ccc2ccccc12 (centres undefined) | 9.1% (inactive)
29 | COc1ccc(NC(=O)CN(C)C(=O)C(C)Sc2ccccc2)cc1 (centres undefined) | 8.3% (inactive)
30 | CCOc1cccc(OCCNC2CCCC2)c1 | -14.7% (inactive)
31 | CCN(CC)S(=O)(=O)c1cc(C(=O)Nc2cc(C)[nH]n2)ccc1Cl | 17.6% (inactive)
32 | CCN(c1ccccc1)S(=O)(=O)c1ccc(Cl)nc1 | -13.7% (inactive)
33 | CCC(=O)N1CCc2cc(Br)cc(S(=O)(=O)NCCN3CCCCC3CC)c21 (centres undefined) | 5.4% (inactive)
34 | Cc1ccc2nc3nc(NCC4CCCO4)c(C(=O)NC4CCCC4)cc3c(=O)n2c1 (centres undefined) | 0.8% (inactive)
35 | Cc1ccc(-n2c(C)csc2=N)cc1 | 6.4% (inactive)
36 | COc1ccc(C(CCN)c2ccc3c(c2)OCO3)cc1 (centres undefined) | 12.6% (inactive)
37 | O=C(NNC(=S)NCc1ccccc1)c1ccc(Br)o1 | 13.5% (inactive)
38 | COc1ccc(N2CCN(C(=O)Cn3ncc4c([nH]c5ccccc54)c3=O)CC2)cc1 | -7% (inactive)
39 | O=C(NC(=S)Nc1ccccc1N1CCOCC1)c1ccccc1F | 16.2% (inactive)
40 | O=C(N/N=C/c1ccc(Cl)c([N+](=O)[O-])c1)c1cc(-c2ccc3c4c(cccc24)CC3)n[nH]1 | 76.6% (active)
41 | Cc1ccc(SCc2cn3cccnc3n2)cc1 | -13.1% (inactive)
42 | C=C(C)CNC(=S)NNC(=O)CCn1c2ccccc2c2ccccc21 | -10.4% (inactive)
43 | CC(c1ccccc1C(O)c1ccccc1)N(C)C (centres undefined) | 28.9% (inactive)
44 | Cc1nc2c(oc3ccc(Cl)cc32)c(=O)[nH]1 | -10.2% (inactive)
45 | O=C(CC12CC3CC(CC(C3)C1)C2)NC(=S)NCc1ccccc1 | 53% (inactive)
46 | COc1ccc2cc(C(=O)CS(=O)(=O)c3ccccc3)c(=O)oc2c1 | -4.7% (inactive)

Row | SMILES | inhibition
47 | NS(=O)(=O)c1ccc(NNC(=O)c2ccccc2C(=O)O)cc1 | 6.3% (inactive)
48 | Cc1ccc(N2C(=O)C3CCCN3C2=S)cc1C (centres undefined) | 3.3% (inactive)
49 | CC(C)c1nnc(NC(=O)CCC(=O)NCc2ccccc2Cl)s1 | 13% (inactive)
50 | CC(C)c1ccc(CN2C(=O)NC3(CCCCCC3)C2=O)cc1 | 4.2% (inactive)
51 | CCc1ccc(CN2CCCC(C(=O)N3CCCCC3)C2)cc1 (centres undefined) | 12% (inactive)
52 | Cc1onc(-c2ccccc2)c1C(=O)N1CCCN2C(=O)c3ccccc3C21 (centres undefined) | -4.5% (inactive)
53 | Cc1cccc(C(=O)N(CCc2ccccc2)Cc2ccccc2)c1[N+](=O)[O-] | 14% (inactive)
54 | CCC(C)n1c(SCC(=O)NC(=O)c2cccn2C)nc2ccccc2c1=O (centres undefined) | 99.6% (active)
55 | COc1ccc(S(=O)(=O)N2CCCCCC2)cc1N(C)S(=O)(=O)c1ccc(Cl)cc1 | 18.7% (inactive)
56 | COc1ccc(C(CCNC(C)c2ccccc2)C(C)C)cc1 (centres undefined) | 15.3% (inactive)
57 | CC(/C=C\c1cccnc1)=C/C(=O)O | 13.6% (inactive) and 11.7% (inactive)
58 | CC(=O)c1ccc(NC(=O)CCc2c(C)nn(-c3ccc(N4CCOCC4)nn3)c2C)cc1 | 4.4% (inactive)
59 | Cc1ccc(NS(=O)(=O)c2cccc(C(=O)O)c2)cc1S(=O)(=O)N1CCCCC1 | 5.9% (inactive)
60 | COc1ccc(OC)c(-c2csc(N(CC3CCCO3)C(=O)C3CCCCC3)n2)c1 (centres undefined) | 82.9% (active)
61 | CC(=O)Nc1ccc(C(=O)OCC(=O)Nc2ccccc2Sc2ccccc2)cc1 | 16.2% (inactive)
62 | CC(C)(NC(=O)N1CCCC1)c1cccc(C(C)(C)NC(=O)N2CCCC2)c1 | 0.9% (inactive)
63 | N#C/C(=C\c1ccccc1Br)C(=O)NC1CC1 | -17.2% (inactive)
64 | Cc1ccc(C)c(NC(=O)CN(C)C(=O)/C=C/c2ccco2)c1 | -6.6% (inactive)
65 | Cc1ccc(SCC(=O)N(C)C2CCS(=O)(=O)C2)cc1 (centres undefined) | -5.3% (inactive)
66 | C=CCn1c(SCC(=O)NC(=O)c2cccn2C)nc2ccccc2c1=O | 4.4% (inactive)
67 | c1ccc(OCCOc2ccccc2-c2nnco2)cc1 | -6.8% (inactive)
68 | Cc1ccc(-c2c3c(=O)n(C)c(=O)n(C)c3cn2N2CCOCC2)cc1 | -4% (inactive)
69 | O=C(c1ccccc1)N1N=C(c2ccccc2)CC1c1ccccc1[N+](=O)[O-] (centres undefined) | 4% (inactive)

Row | SMILES | inhibition
70 | CCC(=O)NC(Nc1sc2c(c1C(=O)OC)CCC2)C(Cl)(Cl)Cl (centres undefined) | -15.1% (inactive)
71 | CN(C1CCCCC1)S(=O)(=O)c1ccc(NC(=O)C2CCCCC2)cc1 | 0.9% (inactive)
72 | O=C(NC12CC3CC(CC(C3)C1)C2)c1ccc(Br)o1 | 13% (inactive)
73 | O=C(/C=C/c1ccco1)NC(=S)Nc1ccccc1N1CCCC1 | 23% (inactive)
74 | Nn1c(COc2cccc(Cl)c2)nc2ccccc2c1=O | -10.2% (inactive)
75 | N#CC1=C2N=C(N)c3ccccc3N2C2=C(C(=O)CCC2)C1c1ccc(F)cc1 (centres undefined) | 13.1% (inactive)
76 | COc1cccc(NC(=O)COC(=O)CC(NC(N)=O)c2ccc(Cl)cc2)c1 (centres undefined) | -13.8% (inactive)
77 | O=C(O)Cn1ncn(-c2ccc(OC(F)(F)F)cc2)c1=O | 4.9% (inactive)
78 | CC1(C)Cc2ccccc2-c2nc3ccccc3c(=O)n21 | 0.3% (inactive)
79 | COc1cc(NC(=O)CN2C(=O)CN(C)C2=O)c(C)cc1[N+](=O)[O-] | 10.3% (inactive)
80 | c1ccc(-c2nc(N3CCN(c4ccccc4)CC3)nc(-n3ccnc3)n2)cc1 | 24.6% (inactive)
81 | CCN(CC)S(=O)(=O)c1ccc(N2CCOCC2)c(NC(=O)COc2ccccc2C#N)c1 | -13.6% (inactive)
82 | N=C1SCC(=O)N1c1ncc(Cc2ccc(F)cc2)s1 | 12.6% (inactive)
83 | CCc1oc(C(=O)O)cc1COC | 3.5% (inactive)
84 | O=S(=O)(c1ccc(F)cc1)N1CCc2ccccc21 | 9.6% (inactive)
85 | O=C(c1ccco1)N(CCCN1CCOCC1)c1nc(-c2ccc(F)cc2)cs1 | 28.3% (inactive)
86 | CCCCCCOC(=O)c1ccc(NC(=O)c2cc(OC)c(OC)c(OC)c2Br)cc1 | -0.3% (inactive)
87 | COc1ccc(-c2csc(Nc3cccc(C)n3)n2)cc1C | 13.8% (inactive)
88 | CN1C(=O)[C@H]2[C@@H](/C=C/c3ccccc3)N3C(=O)CN(CC4CC4)C(=O)[C@@]3(C)[C@H]2C1=O | 7.6% (inactive)
89 | CC(C)(C)n1nnnc1C(c1cccs1)N(Cc1cccnc1)CC1CCCO1 (centres undefined) | 4.3% (inactive)
